Results: publication PMC7862700, “An all-to-all approach to the identification of sequence-specific readers for epigenetic DNA modifications on cytosine”

Assays:
Experiment in all cases: DAPPL (digital affinity profiling via proximity ligation, sequencing); 10 mM Tris-HCl pH 7.5, 50 mM NaCl, 1 mM DTT, 4% glycerol, room temperature, 30 min; GST-TFs on glutathione beads, 16-mer random dsDNA library, 0.1% formaldehyde crosslink after washing; high values mean tight binding
[1] = target: T1, FEV (Homo sapiens, UniProt Q99581 1-238); settings: protein: recombinant; tags: N-terminal GST; dsDNA, one strand shown
T1 sequence: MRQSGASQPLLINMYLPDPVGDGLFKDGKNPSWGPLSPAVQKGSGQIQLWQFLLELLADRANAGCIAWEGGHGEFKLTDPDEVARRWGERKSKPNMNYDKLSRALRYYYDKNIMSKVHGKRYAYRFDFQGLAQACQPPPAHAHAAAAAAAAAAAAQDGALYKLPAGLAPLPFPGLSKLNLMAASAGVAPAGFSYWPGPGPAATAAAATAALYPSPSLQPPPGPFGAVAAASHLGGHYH
Procedure, shortened: (§1)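 Beads coated with glutathione captured GST-fused human transcription factors that had been expressed in yeast, and the factors were then given DNA barcodes and pooled with a tag-only sample. The pools were incubated with 200 nmole of a random double-stranded 16-mer DNA library in Tris/NaCl/DTT/glycerol buffer for 30 min at room temperature, washed, crosslinked with 0.1% formaldehyde and proximity-ligated with BsaI/T4 ligase at 37 °C for 1 h. PCR amplification and Illumina NextSeq500 sequencing came last. Binding signal is each hexamer's read frequency for a factor divided by its frequency for the tag-only sample.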

[2] = target: ETV5 (Homo sapiens, UniProt P41161 1-510); settings: protein: recombinant; tags: N-terminal GST; dsDNA, one strand shown
Sequence of ETV5 (P41161 whole entry): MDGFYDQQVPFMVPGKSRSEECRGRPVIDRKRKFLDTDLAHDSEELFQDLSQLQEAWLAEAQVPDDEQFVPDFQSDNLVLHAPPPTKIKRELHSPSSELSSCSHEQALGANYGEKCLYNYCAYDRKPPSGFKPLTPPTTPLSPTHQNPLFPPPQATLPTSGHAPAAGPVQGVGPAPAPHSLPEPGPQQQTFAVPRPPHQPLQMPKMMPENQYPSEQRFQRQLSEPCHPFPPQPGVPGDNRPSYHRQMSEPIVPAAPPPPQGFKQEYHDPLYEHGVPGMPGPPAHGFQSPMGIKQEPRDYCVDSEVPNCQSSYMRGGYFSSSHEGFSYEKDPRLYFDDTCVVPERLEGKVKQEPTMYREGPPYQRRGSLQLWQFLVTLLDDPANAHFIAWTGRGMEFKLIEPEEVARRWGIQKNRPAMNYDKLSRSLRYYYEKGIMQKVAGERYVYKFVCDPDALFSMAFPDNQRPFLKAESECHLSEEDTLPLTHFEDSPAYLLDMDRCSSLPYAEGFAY
Procedure, shortened: as §1

[3] = target: HSF1 (Homo sapiens, UniProt Q00613 1-529); settings: protein: recombinant; tags: N-terminal GST; chain copies: 3; dsDNA, one strand shown
Sequence of HSF1 (Q00613 whole entry): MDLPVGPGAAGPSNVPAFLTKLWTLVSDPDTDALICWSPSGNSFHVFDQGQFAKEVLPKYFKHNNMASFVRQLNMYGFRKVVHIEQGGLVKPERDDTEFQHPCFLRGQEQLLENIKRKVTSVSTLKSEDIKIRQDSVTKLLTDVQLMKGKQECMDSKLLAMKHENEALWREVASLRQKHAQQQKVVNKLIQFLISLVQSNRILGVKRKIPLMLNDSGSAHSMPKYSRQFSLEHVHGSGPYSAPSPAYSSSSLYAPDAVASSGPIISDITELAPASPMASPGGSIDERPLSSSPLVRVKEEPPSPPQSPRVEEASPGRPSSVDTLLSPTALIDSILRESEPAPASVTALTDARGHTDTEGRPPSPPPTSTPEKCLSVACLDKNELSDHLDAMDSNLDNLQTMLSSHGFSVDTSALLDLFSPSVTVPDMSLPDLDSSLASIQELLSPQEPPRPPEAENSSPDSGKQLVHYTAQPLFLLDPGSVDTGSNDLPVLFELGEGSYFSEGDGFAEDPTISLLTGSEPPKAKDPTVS
Procedure, shortened: as §1

[4] = target: T2, SPIC (Homo sapiens, UniProt Q8N5J4 1-248); settings: protein: recombinant; tags: N-terminal GST; dsDNA, one strand shown
T2 sequence: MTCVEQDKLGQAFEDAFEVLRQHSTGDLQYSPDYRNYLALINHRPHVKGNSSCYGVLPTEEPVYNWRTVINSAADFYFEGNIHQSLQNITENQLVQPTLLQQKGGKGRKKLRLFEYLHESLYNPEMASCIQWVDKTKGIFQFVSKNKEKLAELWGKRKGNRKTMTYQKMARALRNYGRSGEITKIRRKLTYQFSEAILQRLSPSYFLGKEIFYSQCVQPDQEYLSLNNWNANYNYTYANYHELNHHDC
Procedure, shortened: as §1

[5] = target: ELF4 (Homo sapiens, UniProt Q99607 1-663); settings: protein: recombinant; tags: N-terminal GST; dsDNA, one strand shown
Sequence of ELF4 (Q99607 whole entry): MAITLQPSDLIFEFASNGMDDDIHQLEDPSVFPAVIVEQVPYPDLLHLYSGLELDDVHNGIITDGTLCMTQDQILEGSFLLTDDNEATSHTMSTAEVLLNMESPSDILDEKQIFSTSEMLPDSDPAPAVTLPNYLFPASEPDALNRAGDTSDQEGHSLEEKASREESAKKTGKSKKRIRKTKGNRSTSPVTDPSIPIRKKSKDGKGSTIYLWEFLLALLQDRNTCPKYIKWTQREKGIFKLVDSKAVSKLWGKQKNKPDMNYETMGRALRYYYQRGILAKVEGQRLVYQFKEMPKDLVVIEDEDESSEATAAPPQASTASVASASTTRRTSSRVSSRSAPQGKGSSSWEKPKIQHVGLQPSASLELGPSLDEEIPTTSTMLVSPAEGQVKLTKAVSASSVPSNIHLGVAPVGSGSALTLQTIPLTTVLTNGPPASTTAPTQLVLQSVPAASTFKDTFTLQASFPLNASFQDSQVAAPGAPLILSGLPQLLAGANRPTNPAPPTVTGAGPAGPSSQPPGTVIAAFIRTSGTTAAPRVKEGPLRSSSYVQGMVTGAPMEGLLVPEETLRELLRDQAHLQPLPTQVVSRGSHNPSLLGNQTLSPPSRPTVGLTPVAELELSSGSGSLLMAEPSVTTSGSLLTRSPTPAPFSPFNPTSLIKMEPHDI
Procedure, shortened: as §1

[6] = target: T3, ELK4 (Homo sapiens, UniProt P28324-2 1-405); settings: protein: recombinant; tags: N-terminal GST; dsDNA, one strand shown
T3 sequence: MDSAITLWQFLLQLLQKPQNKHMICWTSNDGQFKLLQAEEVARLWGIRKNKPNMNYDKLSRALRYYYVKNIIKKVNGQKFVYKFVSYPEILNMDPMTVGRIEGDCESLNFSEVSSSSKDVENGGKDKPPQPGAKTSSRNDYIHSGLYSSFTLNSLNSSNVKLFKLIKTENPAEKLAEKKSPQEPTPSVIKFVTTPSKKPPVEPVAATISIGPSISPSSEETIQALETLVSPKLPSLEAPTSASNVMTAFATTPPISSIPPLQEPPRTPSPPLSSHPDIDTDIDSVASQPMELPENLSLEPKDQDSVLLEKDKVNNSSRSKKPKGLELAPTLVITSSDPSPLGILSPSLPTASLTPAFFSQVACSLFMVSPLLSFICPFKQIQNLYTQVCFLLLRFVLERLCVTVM
Procedure, shortened: as §1

[7] = target: T4, ETV2 (Homo sapiens, UniProt O00321 1-342); settings: protein: recombinant; tags: N-terminal GST; dsDNA, one strand shown
T4 sequence: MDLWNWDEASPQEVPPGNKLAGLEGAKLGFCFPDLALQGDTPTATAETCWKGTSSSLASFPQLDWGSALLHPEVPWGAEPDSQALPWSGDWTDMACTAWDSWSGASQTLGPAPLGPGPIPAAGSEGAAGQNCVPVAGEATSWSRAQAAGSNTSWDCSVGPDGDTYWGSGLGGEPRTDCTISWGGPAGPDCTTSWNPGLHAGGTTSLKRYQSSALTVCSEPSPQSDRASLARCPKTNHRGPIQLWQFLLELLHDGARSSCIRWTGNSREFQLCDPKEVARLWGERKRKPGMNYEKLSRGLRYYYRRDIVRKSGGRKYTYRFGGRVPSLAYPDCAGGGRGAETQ
Procedure, shortened: as §1

[8] = target: T5, ELF3 (Homo sapiens, UniProt P78545 1-371); settings: protein: recombinant; tags: N-terminal GST; dsDNA, one strand shown
T5 sequence: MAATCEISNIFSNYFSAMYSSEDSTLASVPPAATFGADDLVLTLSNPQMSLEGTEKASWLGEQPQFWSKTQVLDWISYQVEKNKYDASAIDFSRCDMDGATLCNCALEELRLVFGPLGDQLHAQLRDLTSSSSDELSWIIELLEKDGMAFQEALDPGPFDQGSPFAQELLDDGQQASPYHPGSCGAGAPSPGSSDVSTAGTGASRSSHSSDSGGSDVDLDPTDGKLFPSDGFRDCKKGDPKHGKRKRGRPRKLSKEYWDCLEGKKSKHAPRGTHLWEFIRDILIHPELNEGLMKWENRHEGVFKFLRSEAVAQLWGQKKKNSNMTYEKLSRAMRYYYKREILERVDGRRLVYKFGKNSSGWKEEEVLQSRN
Procedure, shortened: as §1

[9] = target: CRX (Homo sapiens, UniProt O43186 1-299); settings: protein: recombinant; tags: N-terminal GST; dsDNA, one strand shown
Sequence of CRX (O43186 whole entry): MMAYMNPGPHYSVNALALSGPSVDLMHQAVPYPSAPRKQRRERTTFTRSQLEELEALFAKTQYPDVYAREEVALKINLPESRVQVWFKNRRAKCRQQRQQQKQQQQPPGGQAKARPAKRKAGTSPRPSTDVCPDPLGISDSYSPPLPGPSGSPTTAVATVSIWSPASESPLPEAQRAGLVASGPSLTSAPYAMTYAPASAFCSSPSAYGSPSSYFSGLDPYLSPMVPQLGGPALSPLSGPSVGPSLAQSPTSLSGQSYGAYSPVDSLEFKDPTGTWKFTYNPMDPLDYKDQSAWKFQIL
Procedure, shortened: as §1

[10] = target: ETV1 (Homo sapiens, UniProt P50549 1-477); settings: protein: recombinant; tags: N-terminal GST; dsDNA, one strand shown
Sequence of ETV1 (P50549 whole entry): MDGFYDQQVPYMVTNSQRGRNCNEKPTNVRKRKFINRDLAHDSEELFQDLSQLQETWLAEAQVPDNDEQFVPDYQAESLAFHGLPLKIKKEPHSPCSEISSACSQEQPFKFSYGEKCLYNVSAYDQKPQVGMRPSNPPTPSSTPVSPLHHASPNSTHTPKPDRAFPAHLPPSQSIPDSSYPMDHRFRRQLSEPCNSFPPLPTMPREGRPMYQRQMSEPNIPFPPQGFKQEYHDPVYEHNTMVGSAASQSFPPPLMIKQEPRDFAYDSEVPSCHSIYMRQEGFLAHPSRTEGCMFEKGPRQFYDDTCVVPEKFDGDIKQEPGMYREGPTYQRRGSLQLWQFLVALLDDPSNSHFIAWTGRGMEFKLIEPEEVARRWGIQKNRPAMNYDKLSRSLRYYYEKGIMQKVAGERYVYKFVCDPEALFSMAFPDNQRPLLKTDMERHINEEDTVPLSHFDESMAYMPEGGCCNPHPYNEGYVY
Procedure, shortened: as §1

[11] = target: T6, ERF (Homo sapiens, UniProt P50548 1-548); settings: protein: recombinant; tags: N-terminal GST; dsDNA, one strand shown
T6 sequence: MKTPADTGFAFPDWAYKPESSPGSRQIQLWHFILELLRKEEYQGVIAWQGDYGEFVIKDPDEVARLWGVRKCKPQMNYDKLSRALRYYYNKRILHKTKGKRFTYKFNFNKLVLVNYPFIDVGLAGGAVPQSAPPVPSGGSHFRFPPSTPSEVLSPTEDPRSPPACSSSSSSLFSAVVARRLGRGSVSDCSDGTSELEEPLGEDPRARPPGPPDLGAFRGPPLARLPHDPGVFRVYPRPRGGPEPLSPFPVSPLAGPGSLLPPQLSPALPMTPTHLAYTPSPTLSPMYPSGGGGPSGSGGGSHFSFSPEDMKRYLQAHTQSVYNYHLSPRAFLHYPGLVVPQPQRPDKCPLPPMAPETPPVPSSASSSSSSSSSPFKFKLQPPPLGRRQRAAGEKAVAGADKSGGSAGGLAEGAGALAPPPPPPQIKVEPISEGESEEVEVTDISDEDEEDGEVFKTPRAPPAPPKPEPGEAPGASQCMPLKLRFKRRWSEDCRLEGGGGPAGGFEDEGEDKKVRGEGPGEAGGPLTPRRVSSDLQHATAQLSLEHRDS
Procedure, shortened: as §1

[12] = target: T7, ETV3L (Homo sapiens, UniProt Q6ZN32 1-361); settings: protein: recombinant; tags: N-terminal GST; dsDNA, one strand shown
T7 sequence: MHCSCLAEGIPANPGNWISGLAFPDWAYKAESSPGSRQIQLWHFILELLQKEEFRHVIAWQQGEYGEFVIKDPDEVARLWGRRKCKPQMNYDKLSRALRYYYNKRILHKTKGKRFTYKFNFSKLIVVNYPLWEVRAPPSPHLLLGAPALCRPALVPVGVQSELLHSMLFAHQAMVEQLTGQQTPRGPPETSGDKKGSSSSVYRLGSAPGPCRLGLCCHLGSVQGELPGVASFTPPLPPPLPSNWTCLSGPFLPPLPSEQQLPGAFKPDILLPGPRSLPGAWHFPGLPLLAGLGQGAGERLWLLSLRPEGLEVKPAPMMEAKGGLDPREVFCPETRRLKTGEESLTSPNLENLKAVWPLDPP
Procedure, shortened: as §1

[13] = target: T8, ETS2 (Homo sapiens, UniProt P15036 1-469); settings: protein: recombinant; tags: N-terminal GST; dsDNA, one strand shown
T8 sequence: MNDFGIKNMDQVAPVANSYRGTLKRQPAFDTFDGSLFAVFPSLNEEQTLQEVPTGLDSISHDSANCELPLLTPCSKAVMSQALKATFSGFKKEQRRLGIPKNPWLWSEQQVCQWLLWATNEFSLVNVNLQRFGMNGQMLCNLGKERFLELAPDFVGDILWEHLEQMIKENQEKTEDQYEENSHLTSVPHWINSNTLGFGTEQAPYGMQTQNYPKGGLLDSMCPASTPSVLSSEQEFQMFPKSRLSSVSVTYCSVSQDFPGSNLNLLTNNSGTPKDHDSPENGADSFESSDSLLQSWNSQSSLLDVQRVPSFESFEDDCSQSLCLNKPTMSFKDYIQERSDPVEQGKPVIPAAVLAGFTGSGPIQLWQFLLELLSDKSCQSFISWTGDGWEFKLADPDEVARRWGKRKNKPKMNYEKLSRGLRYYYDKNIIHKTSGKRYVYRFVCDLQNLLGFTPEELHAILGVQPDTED
Procedure, shortened: as §1

[14] = target: T9, SPDEF (Homo sapiens, UniProt O95238 1-335); settings: protein: recombinant; tags: N-terminal GST; dsDNA, one strand shown
T9 sequence: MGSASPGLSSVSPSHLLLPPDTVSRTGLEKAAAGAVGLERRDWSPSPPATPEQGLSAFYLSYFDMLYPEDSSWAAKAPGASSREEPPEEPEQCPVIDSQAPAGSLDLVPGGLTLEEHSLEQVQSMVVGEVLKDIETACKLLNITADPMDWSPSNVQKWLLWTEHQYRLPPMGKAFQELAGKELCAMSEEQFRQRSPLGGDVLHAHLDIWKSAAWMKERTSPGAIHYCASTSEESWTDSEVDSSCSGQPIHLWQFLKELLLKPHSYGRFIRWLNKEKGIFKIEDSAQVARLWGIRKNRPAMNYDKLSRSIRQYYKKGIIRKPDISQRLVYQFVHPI
Procedure, shortened: as §1

[15] = target: T10, ETV7 (Homo sapiens, UniProt Q9Y603 1-341); settings: protein: recombinant; tags: N-terminal GST; dsDNA, one strand shown
T10 sequence: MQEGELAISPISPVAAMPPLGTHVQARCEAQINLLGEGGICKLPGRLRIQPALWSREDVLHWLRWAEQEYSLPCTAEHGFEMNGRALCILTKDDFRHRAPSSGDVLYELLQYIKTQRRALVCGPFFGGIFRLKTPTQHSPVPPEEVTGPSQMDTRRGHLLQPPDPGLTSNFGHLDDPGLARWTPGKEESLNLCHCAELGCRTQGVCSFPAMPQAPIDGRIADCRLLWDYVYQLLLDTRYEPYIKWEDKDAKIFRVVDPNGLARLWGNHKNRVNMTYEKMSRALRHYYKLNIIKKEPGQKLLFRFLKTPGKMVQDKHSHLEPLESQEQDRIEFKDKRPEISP
Procedure, shortened: as §1

[16] = target: T11, ELF5 (Homo sapiens, UniProt Q9UKW6-2 1-255); settings: protein: recombinant; tags: N-terminal GST; dsDNA, one strand shown
T11 sequence: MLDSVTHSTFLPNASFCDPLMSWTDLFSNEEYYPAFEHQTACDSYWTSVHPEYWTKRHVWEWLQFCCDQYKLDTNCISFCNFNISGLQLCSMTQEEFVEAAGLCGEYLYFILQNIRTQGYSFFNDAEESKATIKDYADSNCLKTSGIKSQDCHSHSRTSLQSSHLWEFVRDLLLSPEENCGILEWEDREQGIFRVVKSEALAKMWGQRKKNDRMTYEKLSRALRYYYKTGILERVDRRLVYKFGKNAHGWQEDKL
Procedure, shortened: as §1

[17] = target: T12, ETV3 (Homo sapiens, UniProt P41162-2 1-143); settings: protein: recombinant; tags: N-terminal GST; dsDNA, one strand shown
T12 sequence: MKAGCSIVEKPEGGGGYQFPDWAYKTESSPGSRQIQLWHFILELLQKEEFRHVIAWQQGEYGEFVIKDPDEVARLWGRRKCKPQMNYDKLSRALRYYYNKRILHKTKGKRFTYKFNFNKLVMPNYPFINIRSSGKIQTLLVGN
Procedure, shortened: as §1

[18] = target: ETV6 (Homo sapiens, UniProt P41212 1-452); settings: protein: recombinant; tags: N-terminal GST; dsDNA, one strand shown
Sequence of ETV6 (P41212 whole entry): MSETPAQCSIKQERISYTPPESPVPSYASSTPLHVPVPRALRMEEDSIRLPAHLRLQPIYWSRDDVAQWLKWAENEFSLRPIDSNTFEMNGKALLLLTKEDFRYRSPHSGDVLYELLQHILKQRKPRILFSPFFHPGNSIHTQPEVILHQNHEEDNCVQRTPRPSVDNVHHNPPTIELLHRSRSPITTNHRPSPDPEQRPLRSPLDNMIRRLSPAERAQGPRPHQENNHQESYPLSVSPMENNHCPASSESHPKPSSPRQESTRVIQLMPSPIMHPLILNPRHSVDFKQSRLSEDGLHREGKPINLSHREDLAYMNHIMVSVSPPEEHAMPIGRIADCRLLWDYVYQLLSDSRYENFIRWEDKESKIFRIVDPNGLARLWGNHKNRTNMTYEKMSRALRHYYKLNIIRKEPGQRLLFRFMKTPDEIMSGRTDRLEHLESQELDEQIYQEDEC
Procedure, shortened: as §1

CCCATA
binding signal [1]: 1.24 fold enrichment (6-mer frequency, TF over GST control)
binding signal [2]: 1.23 fold enrichment (6-mer frequency, TF over GST control)
binding signal [3]: 1.14 fold enrichment (6-mer frequency, TF over GST control)
binding signal [4]: 1.31 fold enrichment (6-mer frequency, TF over GST control)
binding signal [5]: 1.32 fold enrichment (6-mer frequency, TF over GST control)
binding signal [6]: 1.06 fold enrichment (6-mer frequency, TF over GST control)
binding signal [7]: 1.3 fold enrichment (6-mer frequency, TF over GST control)
binding signal [8]: 1.33 fold enrichment (6-mer frequency, TF over GST control)
binding signal [9]: 1.24 fold enrichment (6-mer frequency, TF over GST control)
binding signal [10]: 1.24 fold enrichment (6-mer frequency, TF over GST control)
binding signal [11]: 1.19 fold enrichment (6-mer frequency, TF over GST control)
binding signal [12]: 1.34 fold enrichment (6-mer frequency, TF over GST control)
binding signal [13]: 1.29 fold enrichment (6-mer frequency, TF over GST control)
binding signal [14]: 1.19 fold enrichment (6-mer frequency, TF over GST control)
binding signal [15]: 1.19 fold enrichment (6-mer frequency, TF over GST control)
binding signal [16]: 1.25 fold enrichment (6-mer frequency, TF over GST control)
binding signal [17]: 1.21 fold enrichment (6-mer frequency, TF over GST control)
binding signal [18]: 1.31 fold enrichment (6-mer frequency, TF over GST control)
